DAX1 inh-1 = NR0B1 (DAX1) inhibition; P51843; AID 504766; 340,000 tested, 0.99% active; inhibition, % at 6.75 µM; HEK293 Gal4-DAX1 luciferase reporter, luminescence;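 active = inhibition above the mean over all tested compounds plus 3 SD, cut at about 4.2% in these data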;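 also: 0% = DAX1-transfected cells with DMSO and 100% = empty-vector control cells with DMSO; inhibition shows as a rise in luminescence from relieved DAX1 repression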
Target sequence (P51843 207-470 limits assumed): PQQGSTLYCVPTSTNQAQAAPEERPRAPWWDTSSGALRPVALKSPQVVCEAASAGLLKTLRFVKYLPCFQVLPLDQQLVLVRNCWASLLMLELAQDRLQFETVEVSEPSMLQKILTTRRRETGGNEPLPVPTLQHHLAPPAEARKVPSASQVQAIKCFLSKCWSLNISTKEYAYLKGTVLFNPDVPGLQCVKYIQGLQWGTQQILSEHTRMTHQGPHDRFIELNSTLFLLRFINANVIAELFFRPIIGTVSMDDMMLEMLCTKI
ssDAF-12 act = S. stercoralis DAF-12 activation, primary screen. 370,000 tested, 1% active. HEK293 ssDAF-12/GRIP1 lit1-tk-luc reporter, luminescence; % of 3 µM dafachronic acid response. activation, % at 6.8 µM. AID 652126;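 active = activation above the mean over all tested compounds plus 3 SD, cut at about 0.9% in these data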;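 also: 0% = DMSO-only wells and 100% = 3 µM delta7-dafachronic acid wells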
DAX1 inh-2 = inhibitors of DAX1 repression of SF-1 activated StAR promoter; HEK293T StAR-luciferase reporter, SF-1/DAX-1 repression relief; inhibition, % at 6.8 µM; 370,000 tested, 1.1% active; AID 652010;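 active = inhibition above the mean over all tested compounds plus 3 SD, cut at about 3.6% in these data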;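 also: 0% = DAX-1 cells with DMSO and 100% = cells lacking DAX-1 with DMSO; higher inhibition means more luminescence from relief of DAX-1 repression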
hgDAF-12 ag = hgDAF-12 agonism, primary luciferase screen | HEK293 GAL4-hgDAF12 UAS-luciferase reporter, agonist luminescence; normalized to butyrate control | activation, % at 6.8 µM | 370,000 tested, 1.8% active | AID 687014;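 active = activation above a cutoff set at the mean of all screened compounds plus 3 SD, cut at about 10% in these data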;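 also: 0% = DMSO wells and 100% = sodium butyrate wells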
hcDAF12 agonist = activates DAF-12 receptor from parasite H. contortus; HEK293 hcDAF-12 lit1-tk-luc reporter, luminescence; 0% DMSO, 100% Δ7-dafachronic acid; activation, % at 6.8 µM; 370,000 tested, 1.4% active; AID 652067;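 active = activation above the mean of all tested compounds plus 3 SD, cut at about 5.5% in these data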;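 also: 100% = response to 3 µM Δ7-dafachronic acid high control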
DAX1 conf = NR0B1 (human) inhibition, confirmation; shares compounds with DAX1 inh-2; HEK293T StAR-promoter luciferase reporter, SF-1/DAX-1 repression; inhibition, % at 6.8 µM; 2,400 tested, 87% active;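 active = inhibition above the average of every tested compound plus 3 SD, cut at about 3.8% in these data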;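 also: 0% = DAX-1 cells with DMSO and 100% = no DAX-1 control cells with DMSO; active compounds raise luminescence by relieving repression of the StAR reporter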
Target sequence (P51843 whole entry, looked up): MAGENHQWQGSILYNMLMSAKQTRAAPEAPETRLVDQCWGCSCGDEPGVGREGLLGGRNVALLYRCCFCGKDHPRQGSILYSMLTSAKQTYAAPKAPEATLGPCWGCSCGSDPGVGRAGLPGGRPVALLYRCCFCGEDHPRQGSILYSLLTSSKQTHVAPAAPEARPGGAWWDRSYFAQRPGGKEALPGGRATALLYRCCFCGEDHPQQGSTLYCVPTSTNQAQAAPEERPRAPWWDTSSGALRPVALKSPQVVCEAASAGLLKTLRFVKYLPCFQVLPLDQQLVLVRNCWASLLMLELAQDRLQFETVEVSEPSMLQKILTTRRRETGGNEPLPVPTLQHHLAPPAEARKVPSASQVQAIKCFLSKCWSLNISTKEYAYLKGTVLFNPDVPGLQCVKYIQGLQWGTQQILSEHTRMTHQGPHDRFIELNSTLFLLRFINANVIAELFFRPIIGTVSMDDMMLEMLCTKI
SF1 mutant ctr = counter-screen for DAX1 inhibitors: nonselective inhibitors with SF-1 AF2 mutant; HEK293 StAR-luciferase, luminescence; shares compounds with DAX1 inh-2; inhibition, % at 6.8 µM; 2,400 tested, 78% active;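 active = inhibition above the mean of all tested compounds plus 3 SD, cut at about 3% in these data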;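 also: 0% = DAX-1 transfected cells with DMSO and 100% = cells without DAX-1 with DMSO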
* hit, by the source's call. Most compounds without a hit are left out; they make up all but 4.1% or so of the library.

`COCc1nc2ccccc2n1CCc1ccccc1` gave DAX1 inh-1 2.1, ssDAF-12 act -1.6, DAX1 inh-2 0.6, hgDAF-12 ag 0.3 and hcDAF12 agonist 0.0.
For CCOC(=O)N(C)C[C@@H]1OCc2cnnn2CCCC(=O)N([C@H](C)CO)C[C@@H]1C the results were DAX1 inh-1 3.1, ssDAF-12 act -0.7, DAX1 inh-2 0.5, hgDAF-12 ag 2.8 and hcDAF12 agonist -1.3.
Cc1ccc2nc(SCC(=O)c3ccccc3)nc(=O)n2c1 was read as DAX1 inh-1 2.5, ssDAF-12 act 0.1, DAX1 inh-2 8.3*, hgDAF-12 ag 12.3*, hcDAF12 agonist 3.9, DAX1 conf 9.2* and SF1 mutant ctr 5.3*.
CN1c2ccccc2Oc2nnc(Cl)cc21 was read as DAX1 inh-1 1.1, ssDAF-12 act -1.5, DAX1 inh-2 0.6, hgDAF-12 ag -0.9 and hcDAF12 agonist -2.4.
COc1ccc(C(=O)CC(=O)c2ccccc2O)cc1OC was read as DAX1 inh-1 2.1, ssDAF-12 act -1.3, DAX1 inh-2 -0.1, hgDAF-12 ag 1.4 and hcDAF12 agonist 0.3.
CCc1cccc2c(C(=O)CN3C(=O)NC4(CCCCCC4)C3=O)c[nH]c12 was read as DAX1 inh-1 -0.9, ssDAF-12 act -1.7, DAX1 inh-2 13.1*, hgDAF-12 ag -8.2, hcDAF12 agonist -1.0, DAX1 conf 10.1* and SF1 mutant ctr -4.6.
CCOc1ccc(N(CC(=O)Nc2ccccc2OCC)S(=O)(=O)c2c(C)noc2C)cc1 was read as DAX1 inh-1 0.1, ssDAF-12 act -0.3, DAX1 inh-2 13.4*, hgDAF-12 ag 1.0, hcDAF12 agonist 0.6, DAX1 conf 15.6* and SF1 mutant ctr -6.6.
O=C(NCCc1csc(-c2ccccc2)n1)c1c(F)cccc1F was read as DAX1 inh-1 -0.9, ssDAF-12 act -1.3, DAX1 inh-2 -0.5, hgDAF-12 ag 1.5 and hcDAF12 agonist -0.6.
CCN(CC)C(=O)CC[C@@H]1CC[C@]2(CCCN(Cc3ccccn3)C2)O1 was read as ssDAF-12 act -1.3, DAX1 inh-2 0.7, hgDAF-12 ag -0.6 and hcDAF12 agonist -1.9.
Screening CCc1ccc(NC(=S)N2CCCC2)cc1 returned DAX1 inh-1 1.3, ssDAF-12 act -0.4, DAX1 inh-2 5.3*, hgDAF-12 ag 12.1*, hcDAF12 agonist 6.0*, DAX1 conf 8.6* and SF1 mutant ctr 3.9*.
`CCOC(=O)c1[nH]c(C)c(C(=O)Nc2ccc3c(c2)OCCO3)c1C` gave DAX1 inh-1 -1.2, ssDAF-12 act -2.1, DAX1 inh-2 -1.2, hgDAF-12 ag -2.0 and hcDAF12 agonist -2.9.
`O=[N+]([O-])c1ccccc1S(=O)(=O)Nc1cccc(-c2ccc(N3CCCC3)nn2)c1` gave DAX1 inh-1 0.3, ssDAF-12 act -0.9, DAX1 inh-2 2.0, hgDAF-12 ag 2.8 and hcDAF12 agonist 0.6.
`COc1ccc(-c2cc(NC=O)c3ncc(-c4cc(OC)c(OC)c(OC)c4)n3c2)cc1` gave ssDAF-12 act -0.6, DAX1 inh-2 4.6*, hgDAF-12 ag -4.3, hcDAF12 agonist -0.5, DAX1 conf 4.0* and SF1 mutant ctr -11.1.
`C[C@@H]1ON(C)[C@H]2C[C@H]3c4cc(Nc5ccccc5)ccc4CCN3C[C@@H]12` gave ssDAF-12 act -0.6, DAX1 inh-2 0.5, hgDAF-12 ag -0.6 and hcDAF12 agonist -1.9.
Screening O=C(Nc1ccc2oc(-c3ccccc3Cl)nc2c1)c1ncn[nH]1 returned DAX1 inh-1 2.8, ssDAF-12 act 0.3, DAX1 inh-2 6.7*, hgDAF-12 ag 9.9, hcDAF12 agonist 5.8*, DAX1 conf 13.8* and SF1 mutant ctr 7.9*.
Screening Cc1cccc(C(=O)Nc2ccn(C)n2)c1 returned DAX1 inh-1 1.9, ssDAF-12 act -0.6, DAX1 inh-2 4.9*, hgDAF-12 ag 8.4, hcDAF12 agonist -0.1, DAX1 conf 5.8* and SF1 mutant ctr 3.0*.
COc1cccc(OC)c1C(=O)NCCOc1cc(C)cc(C)c1 was read as DAX1 inh-1 -0.3, ssDAF-12 act -2.0, DAX1 inh-2 0.2, hgDAF-12 ag 1.1 and hcDAF12 agonist -0.7.
`O=C(NCCN1CCC(Cc2ccccc2)CC1)C1CCCN(S(=O)(=O)c2ccc([N+](=O)[O-])cc2)C1` (stereo unspecified) gave ssDAF-12 act -1.6, DAX1 inh-2 -2.6, hgDAF-12 ag -3.7 and hcDAF12 agonist -2.6.
`Nn1c(SCC(=O)Nc2cccc3ccccc23)nnc1-c1cc(-c2ccc(Cl)cc2)n[nH]1` gave ssDAF-12 act -0.4, DAX1 inh-2 -0.1, hgDAF-12 ag -1.9 and hcDAF12 agonist 2.0.
Screening COc1nc(NCCO)nc(Nc2ccc([N+](=O)[O-])cc2)n1 returned DAX1 inh-1 -0.2, ssDAF-12 act -1.1, DAX1 inh-2 -1.1, hgDAF-12 ag 1.6 and hcDAF12 agonist -0.6.
Screening CCCCC(=O)NS(=O)(=O)c1ccc(N=NN2CCOCC2)cc1 returned DAX1 inh-1 -0.2, ssDAF-12 act -0.9, DAX1 inh-2 0.0, hgDAF-12 ag 4.1 and hcDAF12 agonist 0.0.
Screening O=C(O)[C@H](Cc1ccccc1)N1Cc2ccccc2C1=O returned DAX1 inh-1 1.2, ssDAF-12 act -1.0, DAX1 inh-2 1.0, hgDAF-12 ag 0.8 and hcDAF12 agonist 1.5.
For Cc1cccnc1NC(=O)c1ccc2c(c1)OCCO2 the results were DAX1 inh-1 1.1, ssDAF-12 act 0.0, DAX1 inh-2 2.9, hgDAF-12 ag 4.9 and hcDAF12 agonist 1.9.
Screening CN(C)CCNC(=S)Nc1ccc(-c2nc3ccccc3[nH]2)cc1 returned DAX1 inh-1 3.4, ssDAF-12 act -0.1, DAX1 inh-2 5.0*, hgDAF-12 ag 12.8*, hcDAF12 agonist 4.4, DAX1 conf 12.3* and SF1 mutant ctr 8.7*.
`N/C(=N\OC(=O)c1ccco1)c1ccc(Br)cc1` gave DAX1 inh-1 1.8, ssDAF-12 act 0.7, DAX1 inh-2 4.7*, hgDAF-12 ag 9.8, hcDAF12 agonist 3.5, DAX1 conf 7.2* and SF1 mutant ctr 4.4*.
Cc1ccccc1C(=O)Nc1nnc(SCC(=O)NC2CC2)s1 was read as DAX1 inh-1 2.3, ssDAF-12 act -0.3, DAX1 inh-2 7.4*, hgDAF-12 ag 8.3, hcDAF12 agonist 4.2, DAX1 conf 6.1* and SF1 mutant ctr 3.6*.
`COC(=O)c1sccc1NC(=O)Nc1ccc(C)cc1` gave DAX1 inh-1 1.5, ssDAF-12 act 1.4*, DAX1 inh-2 8.5*, hgDAF-12 ag 13.2*, hcDAF12 agonist 5.9*, DAX1 conf 4.6* and SF1 mutant ctr 2.3.

Compound activity: PubChem BioAssay, The Scripps Research Institute Molecular Screening Center
